Where “and” joins values, the source holds several entries; their conditions need not be identical. Equal values may be shown once. More than one record can exist for a structure, and the calls need not agree. Calls of active or inactive are those of the source. Rule for the calls: active = hit-call score of the fitted dose curve at least 0.9, where 1 is the maximum; inactive = score below 0.9.

The test in a line: CCTE_Shafer_MEA_dev_correlation_coefficient_mean: CCTE's Neural Network Formation Assay for Mean Correlation Coefficient, Shafer Lab (AID 2284093).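 For AC50: well mean pairwise spike train correlation integrated as AUC over recording days 5 to 12.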 Here is the method: CCTE_Shafer_MEA_dev assay is conducted using Axion Biosystems 48 well microelectrode array (MEA) plates and Maestro recording system. Each well of the MEA plate contains a grid of 16 microelectrodes embedded in the culture surface. Electrically active cells, such as neurons, can be cultured over the electrodes, and electrical activity in these cells can be recorded extracellularly. The spontaneous firing of neurons is captured from each electrode on a microsecond timescale providing both temporally and spatially precise data. […] The CCTE_Shafer_MEA_dev assay uses primary cultures of rat cortical neurons. Recordings are made on days post-plating 5, 7, 9 and 12. As these cultures mature over time, neural networks develop functional activity and form cohesive networks in which electrical activity can be highly coordinated. CCTE_Shafer_MEA_dev_correlation_coefficient_mean is 1 of 19 assay components of the CCTE_Shafer_MEA_dev assay. It measures the correlation coefficent of spikes (action potential firings) between every pair of electrodes in a well during a recording in a microelectrode array (MEA) using Axion Biosystems Maestro 768 channel amplifier with the AxIS adaptive spike detector. The pairwise correlations are averaged across active electrodes to report a well-mean value. To collapse across multiple recordings made on days post-plating 5, 7, 9 and 12, the trapezoidal area-under-the-curve of the component is calculated.Data from the assay component CCTE_Shafer_MEA_dev_correlation_coefficient_mean was analyzed into 1 assay endpoint. This assay endpoint, CCTE_Shafer_MEA_dev_correlation_coefficient_mean, was analyzed in the negative analysis fitting direction relative to DMSO as the negative control and baseline of activity. Using a type of functional reporter, gain or loss-of-signal activity can be used to understand electrical activity.
On the day prior to culture, each well was coated thoroughly with 150 uL of 0.05% polyethyleneimine (PEI, Sigma Cat P3143) in 50 mM HEPES (Sigma Cat H7523) at a pH of 8. The plate was incubated at 37C for one hour. PEI was rinsed out with 500 uL of sterile water three times. Plates were stored at 4C until the day of culture. This culture was plated at a seeding density of 1.5 x 10^5 cells/well on a 48-well MEA plate, prepared as described above. Cells were administered via a 25 uL media/laminin ([…]; Sigma Cat L2020-1MG) drop directly onto the microelectrode array, as adding the cells with the laminin results in better attachment than pre-coating with laminin. After 2 hours, an additional 475 uL of cortical media was added and the cells returned to the incubator. Exposure starts at day 0 of plating and is continued over twelve days of network development until the experiment is terminated. Cells are fed with fresh medium on DIV 5 and 9, following the recordings on those days. The entire volume of media in the well is exchanged and any vehicle or compound treatment is renewed. Complete details are found in OP-NHEERL/ISTD/SBB/TJS/2015-03-r0 (available on request, email shafer.tim@epa.gov). Measurement of the electrical activity is non-invasive, and recordings can be made from the same plate over multiple different days of the culture. In cortical neurons, this allows for the measurement of extracellular action potentials over the period during which networks form in the MEA plate.
Turning to `CC(C)=CC1C(C(=O)OCN2C(=O)C3=C(CCCC3)C2=O)C1(C)C` (stereo not given), the outcome was inactive.

Take `C[N+]1(C)CCCCC1`: the compound was classed as inactive.

In the case of `O=[N+]([O-])c1cc(C(F)(F)F)c(Cl)c([N+](=O)[O-])c1Nc1ncc(C(F)(F)F)cc1Cl`, the concentration at half-maximal activity (AC50) (in general, the concentration at which the activity in the assay is half-maximal) was 0.65 µM (active).

With `CCOP(=O)(NC(C)C)Oc1ccc(SC)c(C)c1` (stereo not given), the call was inactive and the half-maximal activity concentration (AC50) was 90.9 µM (active).

As to `CC(Oc1cccc(Cl)c1)C(=O)O` (stereo not given), the compound was classed as inactive.

Take `CCOP(=S)(Oc1cnc(C(C)(C)C)nc1)OC(C)C` (stereo not given): the AC50 is 79.7 µM (active) and 17.4 µM (active).

For the compound `CN(C)[C@@H]1C(=O)C(C(N)=O)=C(O)[C@@]2(O)C(=O)C3=C(O)c4c(O)cccc4[C@@](C)(O)[C@H]3[C@H](O)[C@@H]12`, the AC50 is 88.2 µM (active).

Regarding `CC[C@H](C)[C@H]1O[C@]2(C=C[C@@H]1C)C[C@@H]1C[C@@H](C/C=C(\C)[C@@H](O[C@H]3C[C@H](OC)[C@@H](O[C@H]4C[C@H](OC)[C@@H](NC)[C@H](C)O4)[C@H](C)O3)[C@@H](C)/C=C/C=C3\CO[C@@H]4[C@H](O)C(C)=C[C@@H](C(=O)O1)[C@]34O)O2`, the AC50 is 318 nM (active) and 15.9 nM (active).

On to `C[Si](Cn1cncn1)(c1ccc(F)cc1)c1ccc(F)cc1`, for which the result was inactive.

As to `CC(C)[C@H](C(=O)O[C@H](C#N)c1cccc(Oc2ccccc2)c1)c1ccc(Cl)cc1`, the half-maximal activity concentration (AC50) is 0.564 µM (active).

For the compound `CC1=NNC(=O)N(/N=C/c2cccnc2)C1`, the compound was classed as inactive.

For `CON=C(C(=O)OC)c1ccccc1CON=C(C)c1cccc(C(F)(F)F)c1`, the concentration at half-maximal activity (AC50) was 941 nM (active) and 501 nM (active).

Take `CCCSP(=O)(OCC)SCCC`: the concentration at half-maximal activity (AC50) is 15.8 µM (active) and 20.4 µM (active).

Regarding `CCCCSP(=O)(SCCCC)SCCCC`, the AC50 is 29.6 µM (active) and 35 µM (active).

Consider `C#CCC1=C(C)C(OC(=O)C2C(C=C(C)C)C2(C)C)CC1=O` (stereo not given), for which the AC50 was 3 µM (active).

With `C=C(C)[C@H]1Cc2c(ccc3c2O[C@@H]2COc4cc(OC)c(OC)cc4[C@@H]2C3=O)O1`, the AC50 is 14.5 nM (active) and 16.1 nM (active).

For `CN1COCN(Cc2cnc(Cl)s2)C1=N[N+](=O)[O-]`, the compound was called inactive.

Regarding `CCOP(=S)(OCC)SCCSCC`, the result was inactive.

For the compound `CCOC(=O)CC(SP(=O)(OC)OC)C(=O)OCC` (stereo not given), the compound was classed as inactive.

As to `CCCSP(=O)(OCC)Oc1ccc(Br)cc1Cl` (stereo not given), the call was inactive.

With `CCOP(=O)(SC(C)CC)N1CCSC1=O` (stereo not given), the outcome was inactive.

As for `COP(=O)(OC)C(O)C(Cl)(Cl)Cl` (stereo not given), the concentration at half-maximal activity (AC50) is 31.7 µM (active) and 15 µM (active).

For the compound `CCOP(=S)(OCC)OC(Cl)C(Cl)(Cl)Cl` (stereo not given), the AC50 is 21.2 µM (active) and 17.8 µM (active).

Consider `CCOP(=O)(OCC)Oc1cc(C)nc(C(C)C)n1`, for which the call was inactive.

Turning to `S=C1NCCN1`, the result was inactive.

Regarding `CSC1=N[C@@](C)(c2ccccc2)C(=O)N1Nc1ccccc1`, the compound was called inactive.

`CCOP(=S)(OCC)Oc1ccc2c(C)c(Cl)c(=O)oc2c1`: the AC50 is 41.6 µM (active).

`CCOP(=S)(OCC)Oc1cc(C)nc(C(C)C)n1`: the call was inactive and the AC50 is 50 µM (active).

`COP(=O)(NC(C)=O)SC` (stereo not given): the call was inactive.

Turning to `CC(C)N(C(=O)SCC(Cl)=C(Cl)Cl)C(C)C`, the AC50 was 15 µM (active).

Consider `CCOP(=S)(OCC)Oc1ccc([N+](=O)[O-])cc1`, for which the call was inactive.

Take `CC(=NC#N)N(C)Cc1ccc(Cl)nc1`: the result was inactive.

With `COP(=O)(OC)OC(Br)C(Cl)(Cl)Br` (stereo not given), the AC50 was 8.49 µM (active) and 16 µM (active).

(Values after PubChem BioAssay (EPA / NIEHS).)
